# Experimental data from PubChem BioAssay AID2314 (National Center for Advancing Translational Sciences (NCATS), 2010).
# The whole screen tested about 300,000 compounds, of which about 37,000 (12%) were called active. No stated cut-off is given here; in the data, active means max response mostly above about 13% (no sharp cut-off); inactive means mostly below about 14%. Shown is part of a subset that was picked to be rich in actives.
# Experiment: Cycloheximide Counterscreen for Small Molecule Inhibitors of Shiga Toxin; further: read at 38.3 µM for the half of the compounds with a filed dose; 0% is about no effect
# Conditions: cell reporter, cycloheximide protein synthesis inhibition counterscreen; stronger effect = higher value
row,SMILES,max response
1,COc1ccc(OC)c(S(=O)(=O)Nc2cccc(-c3ccc4nncn4n3)c2)c1,-3.34% (inactive)
2,O=C(Nc1ccc(NC(=O)c2ccccc2F)cc1)c1ccccc1F,12.7% (inactive)
3,CCOC(=O)CC1(NC(=O)c2cc(COc3cncc(Cl)c3)on2)CCCCC1,11.2% (active)
4,Cc1cccc(Cn2cnc3c(N)c(C)c(C)cc32)c1,-6.87% (inactive)
5,O=C(NCCCN1CCOCC1)C1CCCN(S(=O)(=O)N2CCCCC2)C1 (stereo unspecified),7.19% (inactive)
6,COc1ccc(OC)c(Nc2nc(-c3ccc(O)c(O)c3)cs2)c1,0.815% (inactive)
7,COc1cc(N2C(=O)CSC2=S)cc(OC)c1OC,-3.84% (inactive)
8,Cc1ccc(NC(=S)Nc2ccc(F)cc2)cc1,8.11% (active)
9,CCOC(=O)c1sc(NC(=O)c2ccncc2)nc1C,0.888% (inactive)
10,CN(Cc1ccco1)S(=O)(=O)c1nnc(NC(=O)c2ccccc2)s1,26% (inactive)
11,Cc1cccc(NC(=O)C2CCCN(C(=O)Nc3ccc(F)cc3)C2)c1C (stereo unspecified),-3.65% (inactive)
12,COC(=O)c1sc(NC(=O)c2csc3c2CCCC3)nc1C,52.4% (active)
13,CC(=O)n1cc([C@H]2C=C(C(=O)N3CCOCC3)O[C@@H](OCc3ccc(CO)cc3)C2)c2ccccc21,-0.396% (inactive)
14,COc1ccc2[nH]c(C(=O)N/N=C/c3cc(OC)c(OC)c(OC)c3)cc2c1,13.6% (inactive)
15,CC(C)(C)N(Cc1ccccc1)C(=O)c1ccncc1,-0.936% (inactive)
16,O=C(/C=C\NCC(=O)c1ccccc1)c1ccccc1,35.9% (active)
17,CCc1ccc(C(CNc2nc(C(F)(F)F)nc3ccccc23)N(C)C)cc1 (stereo unspecified),-6.3% (inactive)
18,O=C(COC(=O)CCc1nc2ccccc2c(=O)[nH]1)Nc1ccc(N2CCOCC2)cc1,2.13% (inactive)
19,Cc1ccc(C2CC(c3cccc(NS(C)(=O)=O)c3)=NN2S(C)(=O)=O)cc1 (stereo unspecified),45.1% (active)

row,SMILES,max response
1,CCn1c(C(O)c2cc(OC)ccc2OC)nc2ccccc21 (stereo unspecified),5.8% (inactive)
2,OC(COc1ccc2ccccc2c1)Cn1cncn1 (stereo unspecified),8.69% (inactive)
3,CC1Cc2cc(/C(O)=C3\C(=O)C(=O)N(Cc4cccnc4)C3c3ccccc3F)ccc2O1 (stereo unspecified),-1.92% (inactive)
4,O=C(COC(=O)c1ccccc1)Nc1ccccc1Sc1ccccc1,9.64% (inactive)
5,COc1ccc(-c2nc(N)ncc2-c2ccc(Cl)cc2)c(O)c1,-1.99% (inactive)
6,Cn1c2c(c(=O)n(C)c1=O)C(c1cccc([N+](=O)[O-])c1)Nc1ccccc1O2 (stereo unspecified),-1.06% (inactive)
7,CCCn1c(SCC(N)=O)nnc1C(C)C,-4.34% (inactive)
8,CN1CCN(S(=O)(=O)c2ccc(NC(=S)NC(=O)C3CC3)cc2)CC1,1.23% (inactive)
9,C/C(CC(=O)N1CCN(C=O)CC1)=N\NC(=O)c1ccc(Br)cc1,7.55% (inactive)
10,O=C(O)CSc1nnc(-c2ccc3c(c2)OCO3)n1-c1ccccc1,12.9% (inactive)
11,Brc1ccc(Nc2c3c(nc4ncnn24)CCC3)cc1,-7.39% (inactive)
12,Cc1ccc(S(=O)(=O)NNC(=O)/C=C/c2cccc(F)c2)cc1,-1.72% (inactive)
13,COC(CNC(=O)c1ccc2c(c1)ncn2-c1cc(C)cc(C)c1)OC,-5.14% (inactive)
14,COCCCNC(=O)Cc1ccc(-n2c(C)nc3cccnc32)cc1,-1.61% (inactive)
15,CCOC(=O)C1=C(C)NC2=C(C(=O)CC(C)(C)C2)C1c1ccsc1 (stereo unspecified),8.09% (inactive)
16,COc1cccc(OCCOc2cccc(/C=N/n3cnnc3)c2)c1,42.6% (active)
17,CCN(C(=O)CSc1nc2ccccc2n1CC)C1CCS(=O)(=O)C1 (stereo unspecified),1.92% (inactive)
18,O=C(Nc1ccc2c(c1)OCCO2)C(c1ccc(F)cc1)N1CCCCC1 (stereo unspecified),-0.355% (inactive)
19,CCC(=C/c1sc2ccc3ccccc3c2[n+]1C)/C=C1\Sc2ccc3ccccc3c2N1C,-3.42% (inactive)

row,SMILES,max response
1,COc1cccc(OC)c1C(=O)Nc1nnc(C(C)C)s1,-1.98% (inactive)
2,CC(C)NS(=O)(=O)c1ccc(OCC(=O)Nc2ccc3c(c2)OCCO3)cc1,2.4% (inactive)
3,O=C(NC(=S)Nc1cccc(-c2ccc(CO)o2)c1)c1cccs1,12.5% (inactive)
4,CC1(C(=O)O)CCC(C(=O)Nc2ccc(Cl)c(Cl)c2)C1(C)C (stereo unspecified),-1.72% (inactive)
5,COc1cccc(CNC(=O)Cc2csc(Nc3nc(=S)[nH]c4ccccc34)n2)c1,10.3% (inactive)
6,O=C(NCc1ccccn1)c1cc2ccccc2oc1=O,36% (active)
7,N=C(N)SCc1cccc2ccccc12,-4.81% (inactive)
8,CC(C)Oc1ccc(Oc2ccc(C(F)(F)F)cn2)cc1,10.2% (inactive)
9,Cc1ccc(N(Cc2cc(=O)[nH]c3ccccc23)C(=O)CCl)cc1,-3.54% (inactive)
10,Cn1ncc(Br)c1C(=O)NCc1cccs1,2.99% (inactive)
11,COCCCNC(=O)[C@H]1N2C(=O)c3ccccc3C2SC1(C)C (stereo partly specified),-1.51% (inactive)
12,CCC(=O)c1cn(CCOc2ccccc2OC)c2ccccc12,3.68% (inactive)
13,Cc1cccc(C)c1NC(=O)CSc1nc2c([nH]1)c(=O)n(C)c(=O)n2C,-6.42% (inactive)
14,COc1ccc2[nH]c(C(=O)N3CCN(C)CC3)c(C)c2c1,7.26% (inactive)
15,O=C(Nc1ccccc1C(=O)O)c1ccc(N2C(=O)C3CC=CCC3C2=O)cc1 (stereo unspecified),-5.5% (inactive)
16,Cc1nc2sc(C(=O)c3ccccc3)c(N)c2c2c1CCCC2,20.5% (active)
17,COc1cccc(C(=O)c2sc3nc(-c4ccccc4)cc(C(F)(F)F)c3c2N)c1,10.5% (inactive)
18,Cc1nn(CCOc2ccccc2)c(=O)n1-c1ccccc1F,49.6% (active)
